Compound activity from PubChem BioAssay.
NFkB SMM = binders of human NF-kappa-B p105; P19838; Small molecule microarray, anti-His fluorescence binding; calls only; 17,000 tested, 1.3% active; AID 624139;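 active = spot fluorescence over background significantly raised, with a chance value under 7% in all four replicate spots of the compound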;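 note: probe protein is his-tagged human p50 processed subunit at 1 µg/ml; raw spot fluorescence signals with no normalization applied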
c-Myc SMM = binds human c-Myc on microarray; P01106; small molecule microarray, His-c-Myc binding, anti-His fluorescence; calls only; 17,000 tested, 1.5% active; AID 624141;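 active = spot fluorescence over background with P-value below 7% in all four replicate spots, showing protein binding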;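 note: score is binary with 100 for all four spots passing and 0 otherwise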
Target sequence (P01106 whole entry, looked up): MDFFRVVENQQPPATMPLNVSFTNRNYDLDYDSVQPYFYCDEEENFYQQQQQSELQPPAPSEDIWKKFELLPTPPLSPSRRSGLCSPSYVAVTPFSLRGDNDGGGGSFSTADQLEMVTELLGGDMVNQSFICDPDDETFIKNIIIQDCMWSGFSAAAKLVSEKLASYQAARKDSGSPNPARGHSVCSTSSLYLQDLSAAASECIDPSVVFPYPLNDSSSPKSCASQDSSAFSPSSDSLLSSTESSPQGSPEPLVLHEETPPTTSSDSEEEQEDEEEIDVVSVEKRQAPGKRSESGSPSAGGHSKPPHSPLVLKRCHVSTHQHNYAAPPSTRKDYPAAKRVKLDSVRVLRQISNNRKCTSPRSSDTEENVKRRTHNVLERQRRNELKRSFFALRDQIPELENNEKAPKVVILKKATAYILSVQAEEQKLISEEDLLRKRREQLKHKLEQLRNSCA
p53 mut binder = binders of human mutant p53. calls only. 17,000 tested, 0.4% active. small molecule microarray binding, anti-GST fluorescence;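 active = compounds whose four printed spots each glow above background more than chance allows, each with a p-value under 7%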
STAT3 binder = binders of human STAT3; calls only; P40763; Small molecule microarray, His-STAT3 binding, anti-His fluorescence; 17,000 tested, 0.2% active;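 active = compounds whose four printed spots each show fluorescence over background unusually high for their array block, chance value under 7%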
Starred values were filed as active, the others as inactive; i = inactive; + = active, no number. In the library only some 2.5% were active in any assay of this set; here they are far more common.

SMILES	NFkB SMM	c-Myc SMM	p53 mut binder	STAT3 binder
CC(C)=CCc1c(O)cc(O)c2c1OC(c1ccccc1)CC2=O (centres undefined)	i	i	i	i
COc1ccc(-c2nn(C)c(=O)c3ccccc23)cc1CNC(=O)Nc1ccccc1	i	i	i	i
Cc1ccccc1NC(=O)CSc1nc(N)c2c3c(sc2n1)COC(C)(C)C3	i	i	i	i
C=CCNC(=O)[C@@H]1[C@H]2C(=O)O[C@H](c3ccccc3)[C@H](c3ccccc3)N2[C@H](c2ccccc2OCCO)[C@@]12C(=O)Nc1ccc(C#Cc3ccc(OC)cc3)cc12	+	i	i	i
O=C(CSc1nc2ccc(NC(=O)c3ccccc3)cc2s1)Nc1ccccc1C(F)(F)F	i	i	i	i
C=C1CCC(C)C(C)(CCC2=CC(=O)OC2O)C/C=C\C=C/1C(=O)O (centres undefined)	i	i	i	i
O=C(Cn1cc(C(=O)c2ccccc2F)c2ccccc21)Nc1ccccc1	i	i	i	i
COc1ccc(COC[C@@]23Oc4ccccc4[C@@H](NC(=O)N2C)[C@H]3COC(=O)c2ccccc2)cc1	i	i	i	i
C[C@@H]1O[C@@H](O[C@H]2[C@H](O[C@H]3CC[C@@]4(C)C(CC[C@]5(C)C4CC=C4C6CC(C)(C)CC[C@]6(C(=O)O[C@@H]6O[C@H](CO[C@@H]7O[C@H](CO)[C@@H](O[C@@H]8O[C@@H](C)[C@H](O)[C@@H](O)[C@H]8O)[C@H](O)[C@H]7O)[C@@H](O)[C@H](O)[C@H]6O)CC[C@]45C)C3(C)C)OC[C@H](O)[C@@H]2O)[C@H](O)[C@H](O)[C@H]1O (some centres undefined)	i	i	i	i
O=C1Oc2cc(O)cc(O)c2[C@@H](c2ccc(O)cc2)[C@H]1[C@H]1C(=O)Oc2cc(O)cc(O)c2[C@H]1c1ccc(O)cc1	i	i	i	i
CC(C)=CCC[C@](C)(O[C@@H]1O[C@H](CO[C@@H]2O[C@@H](CO)[C@H](O)[C@H]2O)[C@@H](O)[C@H](O)[C@H]1O)[C@H]1CC[C@]2(C)C1[C@H](O)CC1[C@@]3(C)CC[C@H](O[C@@H]4O[C@H](CO)[C@@H](O)[C@H](O)[C@H]4O[C@@H]4O[C@H](CO)[C@@H](O)[C@H](O)[C@H]4O)C(C)(C)C3CC[C@]12C (some centres undefined)	+	+	i	i
C[C@@H]1CN([C@@H](C)CO)C(=O)c2cccc(NC(=O)c3cnccn3)c2O[C@H]1CN(C)C(=O)Nc1ccccc1	+	+	i	i
C[C@@H]1CN([C@@H](C)CO)C(=O)c2cc(NC(=O)CCC(F)(F)F)ccc2O[C@@H](C)CCCCO[C@@H]1CN(C)C(=O)CCC(F)(F)F	+	+	i	i
CC(C)(C)C(=O)CSc1nnc(-c2ccco2)n1Cc1ccco1	i	i	i	i
COc1ccc(C(=O)Nc2ccccc2C(=O)NC(C(=O)O)C(C)C)cc1 (centres undefined)	i	+	i	i
C[C@@H]1CN([C@@H](C)CO)C(=O)Cc2cc(N(C)C)ccc2O[C@H]1CN(C)S(=O)(=O)c1cccs1	i	+	i	i
O=C(CSc1nc(O)cc(=O)n1-c1ccccc1)N1CCc2ccccc21	i	i	+	i
COCCOC(=O)N1C(=O)[C@@]2(c3cc(C#CCC(C(=O)OC)C(=O)OC)ccc31)[C@H](c1ccc(OCCO)cc1)N1[C@H](c3ccccc3)[C@H](c3ccccc3)OC(=O)[C@H]1[C@@H]2C(=O)N1CCN(c2ncccn2)CC1	+	i	i	i
CC1(C)CC[C@]2(C(=O)O)CC[C@]3(C)C(=CCC4[C@@]5(C)CC[C@H](O[C@@H]6O[C@H](C(=O)O)[C@@H](O[C@@H]7O[C@H](CO)[C@@H](O)[C@H](O)[C@H]7O)[C@H](O)[C@H]6O[C@@H]6O[C@H](CO)[C@@H](O)[C@H](O)[C@H]6O)C(C)(C)C5CC[C@]43C)C2C1 (some centres undefined)	+	+	i	+
Cc1ccc(S(=O)(=O)NC(=O)COc2cccc3ccccc23)c(C)c1	i	+	i	i
COc1ccc(NC(=O)Cn2c(-c3ccccc3)nc3sc4c(c3c2=O)CCCC4)cc1	i	i	i	i
C/C=C/[C@H](CC(=O)N(CCO)Cc1ccccc1)[Si](C)(C)c1ccc(OC)cc1	i	i	i	i
CCn1cc(CN(C)C(=S)Nc2cccc(C(C)=O)c2)c(C)n1	i	i	i	i
C[C@H](CO)N1C[C@H](C)[C@H](CN(C)Cc2ccccc2)OCCCC[C@H](C)Oc2ccc(NC(=O)CCCN(C)C)cc2C1=O	+	i	i	i
C[C@@H]1CN([C@@H](C)CO)C(=O)c2cc(NC(=O)Nc3cccc4ccccc34)ccc2O[C@@H](C)CCCCO[C@@H]1CN(C)C	i	i	i	i
SMILES	NFkB SMM	c-Myc SMM	p53 mut binder	STAT3 binder
N#Cc1ccc(-c2cccs2)nc1SCC(=O)Nc1sc2c(c1C#N)CCCC2	i	+	i	i
C[C@@H]1CN([C@@H](C)CO)C(=O)c2cccc(NC(=O)NC3CCCCC3)c2O[C@@H]1CN(C)C(=O)Nc1ccc(C(F)(F)F)cc1	+	+	i	i
Cc1ccc(-c2cc3ccccn3c2C(=O)CSc2nnc(C)s2)cc1	i	+	i	i
C[C@@H]1CN([C@H](C)CO)C(=O)c2cc(NC(=O)Nc3ccc4c(c3)OCO4)ccc2O[C@H]1CN(C)CC1CCCCC1	i	i	i	i
O=C(CSc1ncccc1C(=O)O)c1cccc([N+](=O)[O-])c1	i	+	i	i
COCCSc1nnc(NC(=O)c2sc3ccccc3c2Cl)s1	i	i	i	i
CC(C)NC(=O)Nc1ccc2c(c1)C(=O)N([C@@H](C)CO)C[C@H](C)[C@@H](CN(C)S(=O)(=O)c1ccccc1)OCCCC[C@@H](C)O2	+	+	i	i
COc1ccc(S(=O)(=O)N(C)C[C@H]2Oc3ccc(NC(=O)Nc4ccc(C(F)(F)F)cc4)cc3CC(=O)N([C@H](C)CO)C[C@H]2C)cc1	i	+	i	i
C[C@H](CO)N1C[C@H](C)[C@@H](CN(C)C(=O)Nc2cccc3ccccc23)OCCCC[C@H](C)Oc2ccc(NC(=O)c3ccncc3)cc2C1=O	+	+	i	i
O=C(O)c1cc(O)c2c(c1)C(=O)c1cccc(O)c1C2=O	i	i	i	i
CC(C)NC(=O)N(C)C[C@H]1OCCCC[C@H](C)Oc2ccc(NC(=O)CCC(F)(F)F)cc2C(=O)N([C@H](C)CO)C[C@@H]1C	+	+	i	i
CC(C)C1CCC2(C)CCC(O)C(C)(O)C2C1OC(=O)/C=C/c1ccccc1 (centres undefined)	i	i	i	i
CCOC(=O)c1ccccc1NC(=O)c1cc(Cl)ccc1NC(=O)c1ccc(OC)cc1	i	i	i	i
O=C(O)CCN1C(=O)c2cccc3c([N+](=O)[O-])ccc(c23)C1=O	i	+	i	i
C[C@H](CO)N1C[C@H](C)[C@@H](CN(C)S(C)(=O)=O)OCCCC[C@H](C)Oc2ccc(NC(=O)c3ccncc3)cc2C1=O	i	i	i	i
